Shown are actives, neighbours in structure and some others; about 3.5% of the full set was active somewhere.
MITF inh = inhibitors of human MITF; O75030; AlphaScreen MITF homodimerization, bead proximity signal; inhibition, % at 2.6 µM; 650,000 tested, 0.91% active; AID 1259374; in the data active = inhibition above about 50%;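 also: 0% = vehicle wells with protein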
GPR151 ag = activators of human GPR151; activation, % at 11.2 µM; PathHunter beta-arrestin GPR151 cells, luminescence; 650,000 tested, 1% active; in the data active = activation above about 4.9%;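 also: 0% = median of compound wells and 100% = cells with positive control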
FBW7 act = human FBW7 E3 ligase activation, primary screen; Q969H0; AlphaScreen FBW7–phospho-cyclin E peptide binding, activator screen; normalized activity (activation), % at 26.1 µM; 650,000 tested, 0.13% active; AID 1259310; in the data active = normalized activity above about 1.9%;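 also: purified mutant Fbw7 with reduced substrate affinity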
Target sequence (Q969H0 whole entry, looked up): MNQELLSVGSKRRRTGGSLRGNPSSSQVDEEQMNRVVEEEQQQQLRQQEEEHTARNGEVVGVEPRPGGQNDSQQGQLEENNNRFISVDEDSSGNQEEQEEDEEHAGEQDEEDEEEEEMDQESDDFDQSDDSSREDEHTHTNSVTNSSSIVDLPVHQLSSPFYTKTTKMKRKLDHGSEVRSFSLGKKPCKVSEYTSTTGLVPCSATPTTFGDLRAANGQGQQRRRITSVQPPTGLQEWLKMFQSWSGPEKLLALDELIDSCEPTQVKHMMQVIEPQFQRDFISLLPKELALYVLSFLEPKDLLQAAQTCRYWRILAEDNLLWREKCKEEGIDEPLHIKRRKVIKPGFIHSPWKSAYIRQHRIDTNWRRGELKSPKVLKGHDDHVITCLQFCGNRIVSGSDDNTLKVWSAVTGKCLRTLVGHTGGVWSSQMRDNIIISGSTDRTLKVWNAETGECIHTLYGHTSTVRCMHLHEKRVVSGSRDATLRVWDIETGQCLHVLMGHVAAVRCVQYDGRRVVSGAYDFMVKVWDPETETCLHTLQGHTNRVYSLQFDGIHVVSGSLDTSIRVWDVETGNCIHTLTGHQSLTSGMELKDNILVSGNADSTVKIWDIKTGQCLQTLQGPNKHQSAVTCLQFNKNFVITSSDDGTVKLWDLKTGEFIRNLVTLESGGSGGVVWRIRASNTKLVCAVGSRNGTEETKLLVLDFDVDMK
TEAD-YAP block = TEAD-YAP interaction inhibition | 640,000 tested, 1.4% active | AID 1259422 | HEK-TIYL cells, TEAD-Gal4/YAP UAS-luciferase luminescence | inhibition, % at 9.12 µM; in the data active = inhibition above about 32%;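 also: 0% = median of test compound wells and 100% = reference inhibitor wells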
GPR151 confirm = human GPR151 activation, confirmation screen | shares compounds with GPR151 ag | GPR151 PathHunter beta-arrestin cells, luminescence, 90 min; % of EA-reagent control over plate median | activation, % at 11.2 µM | 6,700 tested, under 10 active;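 active = mean percent activation across replicates above the confirmation screen cutoff of 4.91%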
GPR119 counter = activates human GPR119 in a GPR151 counter-screen | shares compounds with GPR151 ag | GPR119 PathHunter beta-arrestin cells, luminescence, 90 min; 0 = compound-well median, 100 = enzyme-acceptor control | activation, % at 11.2 µM | 6,700 tested, 0.3% active | AID 1508611;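 active = mean percent activation in the counterscreen above 29.09%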;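 also: counterscreen on off-target GPR119 to flag nonselective hits from the GPR151 activator screen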
* = called active by the depositor; . = not tested or not shown; ! = repeats disagree.

SMILES	MITF inh	GPR151 ag	FBW7 act	TEAD-YAP block	GPR151 confirm	GPR119 counter
CCOC(=O)c1c(NC(=O)c2cccs2)sc(C(=O)Nc2ccc(OC)cc2OC)c1C	-1	5.2*	0	-4	1	4
COc1ccc(S(=O)(=O)Nc2ccc(Cl)cc2)cc1I	2	19*	0	9	0	6
COCON1C(=O)CN(C(=O)OC)C1c1ccccc1 (stereo not given)	0	0	0	-4	.	.
COc1ccc(Nc2nccc(NCc3cccc(C(F)(F)F)c3)n2)cn1	-13	0	0	9	.	.
CC1Oc2cc(Cl)ccc2N(Cc2ccccc2F)C1=O (stereo not given)	6	1	0	-3	.	.
CC(C)CCN1C(=O)CCc2cc(NC(=O)c3ccc4c(c3)OCO4)ccc21	2	5.3*	0	-15	-1	0
CCN(CC)c1ccc(NC(=O)C2CC3CCCN3C23C(=O)Nc2ccccc23)c(C)c1 (stereo not given)	-3	5.4*	0	-2	0	5
COC(=O)c1ccc(NC(=S)NC(=O)c2ccccc2F)cc1	2	1	0	-10	.	.
CCc1ccc(NC(=O)CSc2nc3ccccc3c(=O)n2CCc2ccccc2)cc1	-6	5.8*	0	-2	-1	-12
COc1ccccc1NC(=O)C(=O)N/N=C/c1ccccc1F	11	-2	0	8	.	.
COc1ccc(-c2nc(NCCN(C(C)C)C(C)C)nc(OC)n2)cn1	3	6.1*	0	-2	0	-5
O=C1c2ccccc2-c2onc3c(N4CCOCC4)cc(NCCO)c1c23	33	-2	-1	15	.	.
CCCCOc1ccc(NC(=O)C(=O)NC(C)C)cc1	-12	5.6*	0	7	0	0
COc1ccc(CC(=O)NNC(=O)c2ccc(SCc3ccccc3C)c([N+](=O)[O-])c2)cc1	-9	0	0	-6	.	.
COc1ccccc1NC(=O)CSc1nc2ccsc2c(=O)n1-c1ccc(Cl)cc1	-4	5.6*	0	0	1	10
c1ccc(C(c2nnnn2C2CCCC2)N2CCCCCC2)nc1 (stereo not given)	0	0	-1	13	.	.
Cc1nc2c(-c3ccccc3)c(C)nn2c(C)c1CCC(=O)Nc1ccccn1	1	5.0*	0	-1	0	3
COc1ccc(Nc2nc(C)cc(C)n2)c(OC)c1	12	0	0	3	.	.
Clc1ccc(C(Cn2ccnc2)OCc2c(Cl)cccc2Cl)c(Cl)c1 (stereo not given)	-7	10*	0	.	2	-5
CSc1ccccc1N=CC1=C(O)CC(c2ccccc2)CC1=O (stereo not given)	13	0	0	5	.	.
O=C(Nc1cccnc1)c1ccc([N+](=O)[O-])cc1Cl	-8	-1	0	-6	.	.
C=CCN1C(=O)/C(=C\c2ccc(C(=O)O)cc2)S/C1=N/c1nnc(CC)s1	6	1	0	1	.	.
COC(=O)C(Cc1ccccc1)NC(=O)C(Cc1cnc[nH]1)NC(=O)OCc1ccccc1 (stereo not given)	3	5.5*	0	-2	1	-1
O=C(NC1CCC(NC(=O)c2cccc(F)c2)CC1)c1cccc(F)c1 (stereo not given)	-1	9.4*	0	4	0	-5
COc1ccc(C(=O)Nc2ccnn2C2CCN(Cc3cn(C)nc3C)CC2)cc1	9	5.6*	0	2	2	-15
SMILES	MITF inh	GPR151 ag	FBW7 act	TEAD-YAP block	GPR151 confirm	GPR119 counter
CCn1c(SCC(=O)N/N=C(/C)c2ccc(OC)cc2)nc2ccccc21	20	6.8*	0	13	-1	-4
N#Cc1ccc(COC(=O)c2ccccn2)cc1	28	5.0*	0	7	0	-5
COc1cccc2cc3c(=O)n(-c4ccccc4)nc-3oc12	7	10*	0	13	1	1
CCn1c(SCC(=O)c2ccccc2)nnc1C(C)C	-9	13*	0	-15	1	9
CC(C)NC(=O)CNCc1ccc2c(c1)OCO2	34	1	0	-4	.	.
N#CC1=C(S)N(c2ccccc2)C(c2cccs2)NC1=O (stereo not given)	-8	6.9*	0	-8	0	7
